Assay outcomes as filed in PubChem.
Smad3 FoxH1 inh = Smad3/FoxH1 peptide binding inhibitors, primary screen, biochemical, TR-FRET | TR-FRET Smad3/Dy647-FoxH1 peptide binding, europium anti-His | inhibition, % at 25 µM | actives 0.29% (n = 88,000) | AID 630, 2007;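 active = compounds that reduce the energy-transfer binding signal between the protein and its labelled peptide by more than half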;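 also: 0% = Smad3 plus labelled peptide maximal FRET and 100% = peptide-only background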
ERa coact pot = enhancers of ERα–SRC-1 coactivator binding, primary screen, biochemical, TR-FRET, ERα LBD, low estradiol; actives 1.3% (n = 86,000); AID 639, 2007; coactivator binding (% of control), % at 25.6 µM; Estrogen receptor (Homo sapiens), P03372; TR-FRET ERalpha-LBD/SRC-Cy5 coactivator binding, 2 h; 100 = basal binding, no effect; in the data active = activity above about 200%;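 also: binding measured in presence of low estradiol as agonist stimulus; 0% = peptide alone without receptor and 100% = receptor with peptide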
Calb biofilm kill = clotrimazole potentiators killing Candida biofilms, primary screen, with clotrimazole, Alamar Blue. inhibition, % at 6 µM. C. albicans biofilm + clotrimazole. actives 0.14% (n = 85,000);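 active = inhibition above 20%; inactive = inhibition below 20%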;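 also: preformed 24 hr biofilms exposed to compound for 48 hr; 0% = biofilm without compound and 100% = blank killed by clotrimazole plus chlorhexidine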
ERb coact inh = inhibitors of ERβ-SRC1 coactivator interaction, primary screen, biochemical, TR-FRET, ERβ LBD, SRC-1 peptide | AID 633, 2007 | inhibition, % at 25.6 µM | TR-FRET ER-beta LBD / SRC1-Cy5 peptide binding; receptor agonist-loaded with 1 µM estradiol | actives 1.3% (n = 86,000) | Estrogen receptor beta (Homo sapiens), Q92731;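 active = compounds whose percent inhibition of the receptor-coactivator binding signal exceeds about 50% in the single-dose screen, limit read from the data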;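 also: 0% = receptor plus peptide wells without compound and 100% = peptide-only wells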
Target sequence (Q92731 whole entry, looked up, the tested form may be a part): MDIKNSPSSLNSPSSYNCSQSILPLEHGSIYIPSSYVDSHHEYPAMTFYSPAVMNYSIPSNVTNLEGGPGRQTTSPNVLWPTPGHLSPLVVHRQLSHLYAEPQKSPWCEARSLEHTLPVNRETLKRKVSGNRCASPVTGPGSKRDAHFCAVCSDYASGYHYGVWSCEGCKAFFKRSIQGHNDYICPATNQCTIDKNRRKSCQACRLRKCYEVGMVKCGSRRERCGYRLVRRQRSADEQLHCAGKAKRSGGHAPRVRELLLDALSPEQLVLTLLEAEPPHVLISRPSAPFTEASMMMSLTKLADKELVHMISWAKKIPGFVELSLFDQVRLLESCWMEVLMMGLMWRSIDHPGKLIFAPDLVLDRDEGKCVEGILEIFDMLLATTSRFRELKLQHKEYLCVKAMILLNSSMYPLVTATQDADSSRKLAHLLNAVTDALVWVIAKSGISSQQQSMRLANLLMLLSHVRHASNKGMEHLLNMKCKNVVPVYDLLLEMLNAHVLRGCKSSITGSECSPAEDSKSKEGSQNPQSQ
ERa coact inh = ERα–SRC-1 coactivator interaction inhibitors, primary screen, biochemical, TR-FRET, ERα LBD, estradiol-bound; Estrogen receptor (Homo sapiens), P03372; TR-FRET ER-alpha LBD / SRC-1 peptide; inhibition, % at 25.6 µM; actives 1.7% (n = 86,000); AID 629, 2007; in the data active = inhibition above about 50%;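 also: 0% = receptor plus peptide control and 100% = peptide only without receptor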
Active calls of the source: *; / = no result given; [ ] = remark or other dose. The list is not random: actives were taken first. Their share in the collection is about 3.8%.

SMILES | Smad3 FoxH1 inh | ERa coact pot | Calb biofilm kill | ERb coact inh | ERa coact inh
CC1=CC(=O)C=C(C)C1=NOC(=O)c1cccc([N+](=O)[O-])c1 | 10.1 | 94.7 | 86.3* | 3.5 | 3.7
COc1ccc(N2Cc3cccc(C(=O)NC(C)CCc4ccco4)c3C2=O)cc1 (centres undefined) | 5.4 | 97.6 | -7.6 | 48.9 | 69.3*[fluorescence artefact?]
O=c1cc(N2CCN(c3ccccc3)CC2)[nH]c(=O)n1-c1ccccc1Cl | 7.4 | 163.1 | 2.1 | -0.8 | 0.1
CN1CCN(c2nc3c(c(=O)n(C)c(=O)n3C)n2C)CC1 | 0.4 | / | / | / | /
CCSc1nc(O)c(C2OC(=O)c3c2ccc(OC)c3OC)c(=O)n1CC (centres undefined) | 84.5* | 100.9 | 3.6 | 4.5 | 8.4
NNC(=O)c1ccc[n+](CCc2ccccc2)c1 | 0.4 | / | / | / | /
Cn1c(=O)c2cc(S(=O)(=O)Nc3ccc4c(c3)OCO4)ccc2n(C)c1=O | 7.7 | 105.7 | -1.6 | 12.7 | 1.9
COc1ccc(CN(Cc2cc3ccc(C)cc3[nH]c2=O)Cc2nnnn2C2CCCC2)cc1 | -3.6 | 100.6 | 2.5 | -5.7 | 6.7
CCOC(=O)c1c(NC(=O)CSc2nnc(-c3ccccc3)o2)sc(C(C)=O)c1C | 5.7 | 318.8* | 1.4 | -6.6 | -6.1
O=C(O)c1cccc2cccc(-c3cccc4cccc(C(=O)O)c34)c12 | 66.6* | / | / | / | /
C=CCc1c(C)nc(N)[nH]c1=O | 4.3 | 102.2 | 1.8 | -17.4 | -20.6
CCOc1c(C(N)=O)c(-c2ccccc2)c2c(=O)[nH]c3ccccc3n12 | 3.2 | 53.5 | 3.1 | 60.8* | 81.5*[fluorescence artefact?]
CCC(C(=O)NCc1ccccc1OC)n1nc(C)n2c(cc3occc32)c1=O (centres undefined) | -13.8 | 110.2 | 2.3 | -5.9 | -6.9
CCc1nc2sc3ccccc3c(=O)c2c(=O)n1Cc1ccco1 | 9.9 | 57.1 | 6.9 | 68.0* | 75.7*[fluorescence artefact?]
COc1ccc(-c2nnc(SCC(=O)N3CCCC3)o2)cc1OC | 6.9 | 118.9 | 4.0 | -28.0 | -21.6
CCn1cc(C(=O)O)c(=O)c2cc(F)c(N3CCNCC3)nc21 | 9.0 | 107.7 | 21.7* | -3.0 | -4.6
COc1ccc2cc3cc(C(=O)NCCc4ccc(OC)c(OC)c4)oc3nc2c1 | -1.5 | 98.4 | 10.0 | -0.3 | 20.9
Cc1oc2nc(SCCCC(=O)NCCCO)nc(N)c2c1C | -1.6 | 100.7 | 4.0 | 8.0 | 0.4
Cc1ccc(S(=O)(=O)c2c(N)n(Cc3ccco3)c3nc4ccccc4nc23)cc1 | -5.8 | 198.1 | -1.9 | 15.9 | 10.4
Cc1cccc(N2CCN(C(=O)C(Cc3ccccc3)n3cccc3)CC2)c1C (centres undefined) | 4.5 | 71.2 | 3.1 | 38.2 | 28.8
O=C(O)Cc1cc(Cl)ccc1O | -2.4 | / | / | / | /
Nc1nc(N)[n+]([O-])c(N)c1NCO | 3.6 | / | / | / | /
Cc1noc(C)c1COC(=O)c1cc2c3ccccc3n(C)c2s1 | 6.4 | 751.4* | 4.4 | -49.4 | -80.3
Cc1ccc(-c2cc(C(=O)NCc3ccco3)c3ccccc3n2)o1 | 22.0 | 24.9 | 7.3 | 72.6* | 82.2*
CCn1c(=O)c(C2=NS(=O)(=O)c3ccccc3N2)c(O)c2ccccc21 | 3.5 | 111.5 | 7.8 | -3.1 | -3.1
SMILES | Smad3 FoxH1 inh | ERa coact pot | Calb biofilm kill | ERb coact inh | ERa coact inh
C=C(c1ccc(O)cc1)c1ccc(O)cc1 | -4.1 | 29.6 | 5.0 | 8.4 | 24.3
COc1ccc2cc3c(N)nn(C(=O)Cc4ccc(Cl)cc4)c3nc2c1 | 1.0 | 76.9 | 8.0 | 46.1 | 60.0*
Cc1ccn(C(=O)c2cc3c(C)nn(-c4ccccc4)c3s2)n1 | -5.8 | 134.7 | 3.8 | 14.2 | 15.4
Cc1nn(-c2ccccc2)c2sc(C(=O)C(C#N)c3ccccn3)cc12 (centres undefined) | -0.6 | 23.1 | 12.9 | 92.7*[fluorescence artefact?] | 79.4*[fluorescence artefact?]
Cc1ccc(S(=O)(=O)NCc2cccc([N+](=O)[O-])c2)cc1 | 14.4 | / | / | / | /
CCOc1ccc2c(c1)n([O-])c1c([n+]2=O)CCCC1 | -3.9 | 149.1 | 4.7 | 2.9 | 1.9
COc1cc2c3nnc(-c4ccc(F)cc4)c-3cn(Cc3ccc(F)cc3)c2cc1OC | -12.3 | 481.1*[fluorescence artefact?] | 14.0 | 32.3 | 24.3
CC(Sc1cccc2cccc(C(=O)O)c12)C(=O)O (centres undefined) | -0.3 | 99.1 | 5.5 | -0.7 | -1.4
CCOC(=O)c1sc(NC(=O)c2c(C)nn(Cc3ccccc3)c2C)cc1C | 3.1 | 201.9* | 5.2 | -2.8 | 6.2
CCc1nnc2sc(-c3ccc(NC(=O)c4ccc5c(c4)OCCO5)cc3)nn12 | -21.5 | 326.0* | -1.5 | -1.5 | 23.9
Cc1oc2nc(SCC(=O)NCCCO)nc(N)c2c1C | -4.4 | 101.4 | 4.4 | 63.9* | -8.4
CCc1nnc(NC(=O)CSc2nc3c(cc2C#N)CCCC3)s1 | -127.4 | 510.4*[fluorescence artefact?] | 12.9 | -10.0 | -19.6
Cc1cc(Cl)cc(C)c1OCCCCN1CCOCC1 | 8.6 | 114.7 | 6.0 | 1.1 | 66.8*
CCCc1nnc2n1N=C(c1ccc(-c3cc(Cl)ccc3Cl)o1)CS2 | 1.6 | 143.8 | 11.7 | 45.1 | 72.8*
Cc1c(NS(=O)(=O)c2ccc3c(c2)OCCO3)cccc1-c1nc2cccnc2s1 | 1.1 | 243.9*[fluorescence artefact?] | 7.5 | 4.7 | 13.0
Oc1ccc(Nc2nc(-c3ccc4ccccc4c3)cs2)cc1 | -5.0 | 70.7 | 4.5 | -9.9 | -1.3
Cc1ccc2nc(N3CCN(C)CC3)c(C#N)cc2c1 | 3.3 | 98.4 | 1.6 | -10.3 | 0.3
COc1cccc(-c2nc(NCc3ccco3)c3ccccc3n2)c1O | 1.6 | 71.5 | 3.0 | 6.3 | -1.2
COCCCn1c2nc3ccccc3nc2c2c(=O)n(-c3ccccc3OC)c(C)nc21 | 7.0 | 318.9* | -0.3 | 4.7 | 12.2
COc1cccc2c1C(=N)c1c(O)c3c(c(O)c1C2=O)C[C@](O)(C(C)=O)C[C@@H]3O[C@@H]1C[C@H](N)[C@@H](O)[C@H](C)O1 | 8.5 | / | / | / | /
CCSc1nnc(NC(=O)c2ccc(Br)s2)s1 | 18.7 | 396.0*[fluorescence artefact?] | 4.7 | 28.4 | 8.1
c1ccc(Cn2c(CSc3nnnn3-c3ccccc3)nc3ccccc32)cc1 | 8.2 | 72.8 | 7.1 | 18.1 | 64.0*[fluorescence artefact?]
COc1ccc2cc3cc(C(=O)Nc4ccc5c(c4)OCO5)oc3nc2c1 | -16.7 | 158.7 | 8.5 | 39.4 | 23.5
NC1=N[C@@H](c2ccc(Cl)cc2)N(c2ccc(S(=O)(=O)Nc3ncccn3)cc2)C(N)=N1 | 52.0* | / | / | / | /
Brc1ccc(-c2nc(-c3ccccn3)no2)o1 | 4.2 | 114.6 | 2.9 | 3.0 | 1.3
CC(=NC1CCCCC1)c1ccccc1O | 15.8 | / | / | / | /
C[C@@]12CC[C@@H]3[C@H](CCC4=CC(=O)CC[C@]43C)[C@H]1CC[C@H]2C(=O)Cn1cnc2c(=S)nc[nH]c21 | 11.9 | / | / | / | /
COC(=O)c1ccc(Cn2nc(C)c(Br)c2C)cc1 | 2.0 | 101.6 | 3.8 | 65.7*[fluorescence artefact?] | -5.1
Cc1oc2ccccc2c1-c1cn2c(n1)SCC2 | -4.6 | 83.5 | 6.4 | 7.9 | 0.5
